According to paper PMC7862700, “An all-to-all approach to the identification of sequence-specific readers for epigenetic DNA modifications on cytosine”:

Key:
Assay in all cases: DAPPL (digital affinity profiling via proximity ligation, sequencing); 10 mM Tris-HCl pH 7.5, 50 mM NaCl, 1 mM DTT, 4% glycerol, room temperature, 30 min; GST-TFs on glutathione beads, 16-mer random dsDNA library, 0.1% formaldehyde crosslink after washing; high values mean tight binding
Details in all cases: protein: recombinant; tags: N-terminal GST; dsDNA, one strand shown
[1] = target: T1, ELK1 (Homo sapiens, UniProt P19419 1-428)
T1 sequence: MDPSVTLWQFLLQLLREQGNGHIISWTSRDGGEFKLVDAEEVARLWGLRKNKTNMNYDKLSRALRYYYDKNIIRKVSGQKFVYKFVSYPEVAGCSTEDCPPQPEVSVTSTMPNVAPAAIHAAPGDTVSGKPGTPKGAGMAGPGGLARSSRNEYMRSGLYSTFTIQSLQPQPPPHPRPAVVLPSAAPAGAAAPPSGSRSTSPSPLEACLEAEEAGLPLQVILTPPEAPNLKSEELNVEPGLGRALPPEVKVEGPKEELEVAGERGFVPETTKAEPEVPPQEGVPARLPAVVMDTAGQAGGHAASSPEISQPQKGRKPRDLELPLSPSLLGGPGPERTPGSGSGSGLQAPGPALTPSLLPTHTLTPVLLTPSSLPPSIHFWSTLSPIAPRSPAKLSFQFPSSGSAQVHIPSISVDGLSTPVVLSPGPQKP
How it was run: (§1)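 GST fusions of human transcription factors were expressed in yeast and captured with glutathione beads. Once given DNA barcodes and pooled alongside a tag-only sample, they were incubated for 30 min at room temperature with 200 nmole of a random double-stranded 16-mer DNA library in Tris/NaCl/DTT/glycerol buffer, then washed, crosslinked (0.1% formaldehyde), proximity-ligated, PCR-amplified and sequenced on an Illumina NextSeq500. The binding signal of each hexamer is its read frequency for a factor divided by its frequency for the tag-only sample.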

[2] = target: T2, ERG (Homo sapiens, UniProt P11308 1-479)
T2 sequence: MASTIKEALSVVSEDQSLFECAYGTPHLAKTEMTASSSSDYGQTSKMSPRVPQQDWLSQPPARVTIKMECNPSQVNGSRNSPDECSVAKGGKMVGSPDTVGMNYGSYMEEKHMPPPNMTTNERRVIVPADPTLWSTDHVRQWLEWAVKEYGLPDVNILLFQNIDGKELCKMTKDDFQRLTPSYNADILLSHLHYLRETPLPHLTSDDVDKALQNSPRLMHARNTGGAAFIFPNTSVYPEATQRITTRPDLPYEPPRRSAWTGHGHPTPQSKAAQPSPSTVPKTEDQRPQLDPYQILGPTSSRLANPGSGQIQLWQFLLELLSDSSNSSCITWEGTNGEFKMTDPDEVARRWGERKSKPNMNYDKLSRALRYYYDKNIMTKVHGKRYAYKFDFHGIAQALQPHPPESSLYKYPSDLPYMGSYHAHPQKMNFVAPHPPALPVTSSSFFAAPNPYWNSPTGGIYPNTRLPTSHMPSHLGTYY
How it was run: as §1

[3] = target: T3, ELK3 (Homo sapiens, UniProt P41970 1-407)
T3 sequence: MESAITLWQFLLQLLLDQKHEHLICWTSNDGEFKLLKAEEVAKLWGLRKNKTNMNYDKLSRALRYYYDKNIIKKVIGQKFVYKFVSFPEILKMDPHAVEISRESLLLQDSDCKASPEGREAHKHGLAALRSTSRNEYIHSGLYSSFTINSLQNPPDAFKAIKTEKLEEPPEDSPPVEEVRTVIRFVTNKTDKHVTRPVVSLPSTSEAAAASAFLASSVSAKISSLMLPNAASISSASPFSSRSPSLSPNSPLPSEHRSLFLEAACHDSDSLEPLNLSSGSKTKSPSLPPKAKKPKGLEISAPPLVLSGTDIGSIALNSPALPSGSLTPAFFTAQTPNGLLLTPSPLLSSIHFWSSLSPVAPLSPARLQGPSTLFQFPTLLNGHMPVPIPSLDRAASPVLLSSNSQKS
How it was run: as §1

[4] = target: ETV5 (Homo sapiens, UniProt P41161 1-510)
Sequence of ETV5 (P41161 whole entry): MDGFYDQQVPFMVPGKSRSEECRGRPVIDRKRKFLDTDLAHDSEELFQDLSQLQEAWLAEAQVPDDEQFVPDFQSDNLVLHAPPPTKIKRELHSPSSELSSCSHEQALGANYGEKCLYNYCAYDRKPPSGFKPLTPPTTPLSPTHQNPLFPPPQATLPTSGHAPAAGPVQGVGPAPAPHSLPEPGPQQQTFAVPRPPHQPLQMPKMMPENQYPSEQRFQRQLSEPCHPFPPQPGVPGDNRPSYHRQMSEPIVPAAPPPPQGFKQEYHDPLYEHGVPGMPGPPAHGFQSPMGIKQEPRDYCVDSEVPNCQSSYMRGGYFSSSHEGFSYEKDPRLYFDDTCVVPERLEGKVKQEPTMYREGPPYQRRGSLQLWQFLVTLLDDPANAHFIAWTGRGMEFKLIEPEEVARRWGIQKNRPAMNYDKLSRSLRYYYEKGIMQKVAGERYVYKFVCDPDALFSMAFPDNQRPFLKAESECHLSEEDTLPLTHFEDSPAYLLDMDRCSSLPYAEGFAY
How it was run: as §1

[5] = target: T4, ELK4 (Homo sapiens, UniProt P28324-2 1-405)
T4 sequence: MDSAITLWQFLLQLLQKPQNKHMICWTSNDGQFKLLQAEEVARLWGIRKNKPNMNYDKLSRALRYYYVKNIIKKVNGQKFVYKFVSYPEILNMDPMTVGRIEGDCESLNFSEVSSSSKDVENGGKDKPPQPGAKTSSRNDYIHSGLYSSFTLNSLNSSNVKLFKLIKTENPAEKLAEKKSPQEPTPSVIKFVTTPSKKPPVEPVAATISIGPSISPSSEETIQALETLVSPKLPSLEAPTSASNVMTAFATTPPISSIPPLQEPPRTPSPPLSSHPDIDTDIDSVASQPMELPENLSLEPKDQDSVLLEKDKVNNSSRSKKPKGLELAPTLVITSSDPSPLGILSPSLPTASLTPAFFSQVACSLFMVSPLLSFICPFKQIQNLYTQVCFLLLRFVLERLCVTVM
How it was run: as §1

[6] = target: ETV1 (Homo sapiens, UniProt P50549 1-477)
Sequence of ETV1 (P50549 whole entry): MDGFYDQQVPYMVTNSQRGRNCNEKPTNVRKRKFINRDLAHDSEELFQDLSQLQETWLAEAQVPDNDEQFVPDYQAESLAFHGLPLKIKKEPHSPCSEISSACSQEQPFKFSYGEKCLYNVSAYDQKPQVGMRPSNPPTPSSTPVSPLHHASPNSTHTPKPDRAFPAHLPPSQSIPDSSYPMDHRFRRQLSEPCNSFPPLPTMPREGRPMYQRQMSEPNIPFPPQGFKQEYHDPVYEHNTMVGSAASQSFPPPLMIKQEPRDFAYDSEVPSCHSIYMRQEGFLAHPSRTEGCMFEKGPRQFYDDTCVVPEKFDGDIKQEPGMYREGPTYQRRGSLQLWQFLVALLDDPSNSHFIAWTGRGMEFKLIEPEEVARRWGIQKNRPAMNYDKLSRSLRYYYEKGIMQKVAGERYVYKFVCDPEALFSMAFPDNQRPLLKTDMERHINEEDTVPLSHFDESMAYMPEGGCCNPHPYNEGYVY
How it was run: as §1

[7] = target: T5, ETV3L (Homo sapiens, UniProt Q6ZN32 1-361)
T5 sequence: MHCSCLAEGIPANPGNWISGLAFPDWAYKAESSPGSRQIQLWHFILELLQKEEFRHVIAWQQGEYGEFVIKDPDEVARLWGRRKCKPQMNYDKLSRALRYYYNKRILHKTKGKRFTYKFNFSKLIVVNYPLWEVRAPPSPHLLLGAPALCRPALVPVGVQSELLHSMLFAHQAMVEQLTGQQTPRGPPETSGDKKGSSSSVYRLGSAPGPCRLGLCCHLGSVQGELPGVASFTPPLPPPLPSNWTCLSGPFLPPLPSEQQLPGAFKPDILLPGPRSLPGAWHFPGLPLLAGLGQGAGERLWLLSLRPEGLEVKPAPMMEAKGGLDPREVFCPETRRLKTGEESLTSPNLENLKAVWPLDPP
How it was run: as §1

[8] = target: T6, ETS2 (Homo sapiens, UniProt P15036 1-469)
T6 sequence: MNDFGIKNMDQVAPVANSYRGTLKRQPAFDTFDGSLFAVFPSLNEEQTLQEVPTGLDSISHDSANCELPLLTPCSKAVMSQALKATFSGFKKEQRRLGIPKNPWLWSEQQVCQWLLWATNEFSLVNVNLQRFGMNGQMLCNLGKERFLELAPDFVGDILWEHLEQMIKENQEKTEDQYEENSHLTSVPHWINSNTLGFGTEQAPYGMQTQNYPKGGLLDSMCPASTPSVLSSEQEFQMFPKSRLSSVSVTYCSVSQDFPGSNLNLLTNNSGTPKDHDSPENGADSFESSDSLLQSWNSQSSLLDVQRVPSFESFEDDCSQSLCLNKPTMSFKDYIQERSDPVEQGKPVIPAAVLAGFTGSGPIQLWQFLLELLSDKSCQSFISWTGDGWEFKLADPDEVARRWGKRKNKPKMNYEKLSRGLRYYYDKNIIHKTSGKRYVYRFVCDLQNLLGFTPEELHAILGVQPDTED
How it was run: as §1

[9] = target: T7, SPDEF (Homo sapiens, UniProt O95238 1-335)
T7 sequence: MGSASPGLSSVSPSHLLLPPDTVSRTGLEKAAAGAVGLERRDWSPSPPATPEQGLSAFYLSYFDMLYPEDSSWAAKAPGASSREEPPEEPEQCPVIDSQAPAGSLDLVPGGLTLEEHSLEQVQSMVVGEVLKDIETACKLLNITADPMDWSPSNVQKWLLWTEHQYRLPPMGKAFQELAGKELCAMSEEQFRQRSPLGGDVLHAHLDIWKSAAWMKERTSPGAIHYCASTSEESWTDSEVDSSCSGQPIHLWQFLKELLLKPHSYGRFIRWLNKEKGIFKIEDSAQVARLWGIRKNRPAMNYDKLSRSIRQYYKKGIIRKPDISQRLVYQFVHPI
How it was run: as §1

[10] = target: T8, ETV7 (Homo sapiens, UniProt Q9Y603 1-341)
T8 sequence: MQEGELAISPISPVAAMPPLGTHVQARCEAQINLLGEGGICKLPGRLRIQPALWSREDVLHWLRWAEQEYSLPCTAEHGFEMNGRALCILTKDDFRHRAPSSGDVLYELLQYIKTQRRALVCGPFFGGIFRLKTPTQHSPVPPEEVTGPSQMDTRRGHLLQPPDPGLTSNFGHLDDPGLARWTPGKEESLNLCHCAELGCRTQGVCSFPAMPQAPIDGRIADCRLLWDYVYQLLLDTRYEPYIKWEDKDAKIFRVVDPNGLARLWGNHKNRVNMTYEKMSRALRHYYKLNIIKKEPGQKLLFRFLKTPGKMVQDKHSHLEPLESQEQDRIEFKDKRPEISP
How it was run: as §1

[11] = target: T9, ETV3 (Homo sapiens, UniProt P41162-2 1-143)
T9 sequence: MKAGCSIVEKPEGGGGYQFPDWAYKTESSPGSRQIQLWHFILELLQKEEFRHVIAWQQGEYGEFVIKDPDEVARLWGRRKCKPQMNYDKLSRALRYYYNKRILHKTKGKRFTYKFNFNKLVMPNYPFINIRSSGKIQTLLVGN
How it was run: as §1

[12] = target: ETV6 (Homo sapiens, UniProt P41212 1-452)
Sequence of ETV6 (P41212 whole entry): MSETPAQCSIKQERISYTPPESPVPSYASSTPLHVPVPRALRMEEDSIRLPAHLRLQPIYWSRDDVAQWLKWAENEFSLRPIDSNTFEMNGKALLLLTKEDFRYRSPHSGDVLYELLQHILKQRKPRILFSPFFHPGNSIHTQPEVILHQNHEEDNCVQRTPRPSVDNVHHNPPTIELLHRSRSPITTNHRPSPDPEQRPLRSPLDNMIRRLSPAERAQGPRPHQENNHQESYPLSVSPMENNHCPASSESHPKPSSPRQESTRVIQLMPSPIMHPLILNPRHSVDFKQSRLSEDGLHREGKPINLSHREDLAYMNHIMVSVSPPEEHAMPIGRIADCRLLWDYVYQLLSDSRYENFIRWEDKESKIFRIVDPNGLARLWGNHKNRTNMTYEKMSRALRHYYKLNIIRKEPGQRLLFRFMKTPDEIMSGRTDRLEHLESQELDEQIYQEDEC
How it was run: as §1

[13] = target: T10, GABPA (Homo sapiens, UniProt Q06546 1-454)
T10 sequence: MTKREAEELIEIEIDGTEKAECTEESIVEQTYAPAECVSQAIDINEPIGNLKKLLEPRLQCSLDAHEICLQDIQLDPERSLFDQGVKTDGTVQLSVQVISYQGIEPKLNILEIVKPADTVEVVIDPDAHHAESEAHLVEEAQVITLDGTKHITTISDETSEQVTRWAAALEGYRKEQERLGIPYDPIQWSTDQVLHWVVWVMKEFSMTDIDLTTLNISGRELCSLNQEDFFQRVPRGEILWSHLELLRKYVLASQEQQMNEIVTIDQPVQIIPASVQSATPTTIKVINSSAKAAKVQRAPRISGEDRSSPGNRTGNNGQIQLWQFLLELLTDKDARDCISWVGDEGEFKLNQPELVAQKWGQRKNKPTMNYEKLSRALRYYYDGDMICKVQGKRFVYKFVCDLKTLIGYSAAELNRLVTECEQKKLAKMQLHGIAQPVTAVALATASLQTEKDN
How it was run: as §1

[14] = target: ELF1 (Homo sapiens, UniProt P32519 1-619)
Sequence of ELF1 (P32519 whole entry): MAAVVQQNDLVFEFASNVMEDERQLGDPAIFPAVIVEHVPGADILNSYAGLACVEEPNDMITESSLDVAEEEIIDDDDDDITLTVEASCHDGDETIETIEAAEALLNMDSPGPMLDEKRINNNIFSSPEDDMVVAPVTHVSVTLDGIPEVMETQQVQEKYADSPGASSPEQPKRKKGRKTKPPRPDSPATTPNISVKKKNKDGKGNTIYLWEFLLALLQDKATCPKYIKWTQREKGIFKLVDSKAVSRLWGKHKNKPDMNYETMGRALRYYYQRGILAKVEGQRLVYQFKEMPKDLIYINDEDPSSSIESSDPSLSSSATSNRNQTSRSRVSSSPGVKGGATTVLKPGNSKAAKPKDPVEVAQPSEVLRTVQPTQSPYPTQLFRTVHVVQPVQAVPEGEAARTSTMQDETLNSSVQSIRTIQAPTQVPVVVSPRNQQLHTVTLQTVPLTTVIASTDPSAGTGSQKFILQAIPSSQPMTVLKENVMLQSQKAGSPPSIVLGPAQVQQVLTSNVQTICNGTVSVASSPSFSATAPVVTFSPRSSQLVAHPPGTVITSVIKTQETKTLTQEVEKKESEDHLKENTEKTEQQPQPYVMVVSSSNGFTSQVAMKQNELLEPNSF
How it was run: as §1

[15] = target: T11, EHF (Homo sapiens, UniProt Q9NZC4 1-300)
T11 sequence: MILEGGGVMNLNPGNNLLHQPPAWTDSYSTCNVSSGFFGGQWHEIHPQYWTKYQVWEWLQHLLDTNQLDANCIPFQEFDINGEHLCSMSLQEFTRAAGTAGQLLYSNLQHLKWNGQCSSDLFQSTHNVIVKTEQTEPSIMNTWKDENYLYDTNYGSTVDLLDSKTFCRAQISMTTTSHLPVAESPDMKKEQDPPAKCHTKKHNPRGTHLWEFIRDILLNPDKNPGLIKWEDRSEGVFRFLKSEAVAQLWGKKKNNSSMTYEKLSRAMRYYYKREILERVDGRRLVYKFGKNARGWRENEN
How it was run: as §1

[16] = target: SPIB (Homo sapiens, UniProt Q01892 1-262)
Sequence of SPIB (Q01892 whole entry): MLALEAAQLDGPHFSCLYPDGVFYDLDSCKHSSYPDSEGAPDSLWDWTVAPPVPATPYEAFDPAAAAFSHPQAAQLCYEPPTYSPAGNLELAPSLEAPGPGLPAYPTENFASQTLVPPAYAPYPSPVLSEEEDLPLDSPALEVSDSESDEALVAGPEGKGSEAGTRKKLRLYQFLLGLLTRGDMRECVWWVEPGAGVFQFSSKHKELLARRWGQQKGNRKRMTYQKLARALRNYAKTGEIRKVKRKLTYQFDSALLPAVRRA
How it was run: as §1

[17] = target: T12, FEV (Homo sapiens, UniProt Q99581 1-238)
T12 sequence: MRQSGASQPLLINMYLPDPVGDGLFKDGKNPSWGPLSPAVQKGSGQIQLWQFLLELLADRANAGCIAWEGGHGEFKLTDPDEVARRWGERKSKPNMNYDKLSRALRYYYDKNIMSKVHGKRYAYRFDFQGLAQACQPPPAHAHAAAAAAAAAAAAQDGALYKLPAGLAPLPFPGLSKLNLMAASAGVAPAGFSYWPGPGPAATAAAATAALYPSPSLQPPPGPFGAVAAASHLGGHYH
How it was run: as §1

[18] = target: T13, ELF3 (Homo sapiens, UniProt P78545 1-371)
T13 sequence: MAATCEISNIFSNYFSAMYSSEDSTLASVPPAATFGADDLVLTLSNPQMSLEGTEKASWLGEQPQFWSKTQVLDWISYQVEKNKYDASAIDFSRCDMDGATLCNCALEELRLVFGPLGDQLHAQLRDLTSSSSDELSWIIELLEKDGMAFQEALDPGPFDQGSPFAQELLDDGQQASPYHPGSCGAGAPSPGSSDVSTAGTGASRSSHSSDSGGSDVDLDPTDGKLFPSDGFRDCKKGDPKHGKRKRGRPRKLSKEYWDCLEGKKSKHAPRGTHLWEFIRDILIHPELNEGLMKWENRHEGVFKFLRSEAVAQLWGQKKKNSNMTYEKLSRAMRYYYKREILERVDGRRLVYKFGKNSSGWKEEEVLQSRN
How it was run: as §1

Sequence	binding signal [1]	binding signal [2]	binding signal [3]	binding signal [4]	binding signal [5]	binding signal [6]	binding signal [7]	binding signal [8]	binding signal [9]	binding signal [10]	binding signal [11]	binding signal [12]	binding signal [13]	binding signal [14]	binding signal [15]	binding signal [16]	binding signal [17]	binding signal [18]
TCAGTT	1.03 fold enrichment (6-mer frequency, TF over GST control)	1.03 fold enrichment (6-mer frequency, TF over GST control)	1.09 fold enrichment (6-mer frequency, TF over GST control)	1 fold enrichment (6-mer frequency, TF over GST control)	1.08 fold enrichment (6-mer frequency, TF over GST control)	1.04 fold enrichment (6-mer frequency, TF over GST control)	1.05 fold enrichment (6-mer frequency, TF over GST control)	1.04 fold enrichment (6-mer frequency, TF over GST control)	1.04 fold enrichment (6-mer frequency, TF over GST control)	1.02 fold enrichment (6-mer frequency, TF over GST control)	1.05 fold enrichment (6-mer frequency, TF over GST control)	1.03 fold enrichment (6-mer frequency, TF over GST control)	–	–	–	–	–	–
TCGTCC	1.1 fold enrichment (6-mer frequency, TF over GST control)	–	1.18 fold enrichment (6-mer frequency, TF over GST control)	1.01 fold enrichment (6-mer frequency, TF over GST control)	1.15 fold enrichment (6-mer frequency, TF over GST control)	1.06 fold enrichment (6-mer frequency, TF over GST control)	–	–	1.08 fold enrichment (6-mer frequency, TF over GST control)	1.08 fold enrichment (6-mer frequency, TF over GST control)	1.04 fold enrichment (6-mer frequency, TF over GST control)	1.08 fold enrichment (6-mer frequency, TF over GST control)	1.05 fold enrichment (6-mer frequency, TF over GST control)	1.03 fold enrichment (6-mer frequency, TF over GST control)	1 fold enrichment (6-mer frequency, TF over GST control)	1.06 fold enrichment (6-mer frequency, TF over GST control)	1 fold enrichment (6-mer frequency, TF over GST control)	1.08 fold enrichment (6-mer frequency, TF over GST control)
